# HCV inhibitor – qHTS Assay for Inhibitors of Hepatitis C Virus (HCV) | 340,000 compounds, 3.4% hits | AID 651820, 2012 | Potency, µM (titrated, usually from 41.8 µM), usual class: inhibitors | Huh7.5.1 HCVcc-Cre infection, luciferase reporter, 44 h
#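 Whole-lifecycle infectious HCVcc-Cre system; cells 1,000/well, compound then virus (~0.5 moi) added 4 h after plating, 44 h culture. Luciferase read 15 sec following 15 min substrate incubation, room temp.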
# HCMV antiviral – qHTS Assay for inhibitors of the human cytomegalovirus (HCMV) | HFF cells, HCMV-luciferase reporter, 72 h; active compounds read low | activity change, negative = inhibition, % at 57.5 µM | 410,000 compounds, 4.5% hits | AID 1259415, 2018; in the data active means activity change below about -60%; inconclusive means no clear call, values can overlap the other calls; inactive means above about -39%
#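 Two compound doses tested in HFFs infected with HCMV-luciferase, MOI 1 PFU/cell, 72 h at 37C. Lysate luminescence read with OneGlo; data normalized against buffer-only and 10uM Salinomycin inhibitor controls.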
# FMDV inh – High Throughput Screening for Foot and Mouth Disease Virus Antivirals. FMDV antiviral cell-based qHTS. Potency, µM (doses to about 57.9 µM), hits mostly inhibitors. 410,000 compounds, 1.2% hits; calls by dose curve; tested in HEK293T cells; further: read-out not given here; nearly all actives have a fitted effect of over 45% in size
# VACV Venus inh – qHTS for Stage-Specific Inhibitors of Vaccinia Orthopoxvirus: Venus Reporter Primary qHTS. Vaccinia virus Venus reporter expression, fluorescence. Potency, µM (doses to about 36.5 µM), most hits filed as inhibitors. 330,000 compounds, 0.46% hits; calls by dose curve; tested in A549 cells; further: nearly all actives have a fitted effect of over 30% in size
# Vaccinia mCherry – qHTS for Stage-Specific Inhibitors of Vaccinia Orthopoxvirus: mCherry Reporter Primary qHTS | 310,000 compounds, 0.63% hits | Vaccinia virus mCherry reporter infection, fluorescence | Potency, µM (highest dose often 36.5 µM), most hits filed as inhibitors | AID 720579, 2013; calls by dose curve; tested in A549 cells; further: nearly all actives have a fitted effect of over 35% in size
# Sm TGR inh – qHTS Assay for the Inhibitors of Schistosoma Mansoni Peroxiredoxins. AID 485364, 2010. Schistosoma mansoni thioredoxin glutathione reductase (TGR), Q962Y6. 360,000 compounds, 3% hits. purified TGR, DTNB reduction, TNB absorbance 405 nm. Potency, µM (series often up to 114 µM), hits mostly inhibitors; further: nearly all actives have a fitted effect of over 60% in size
#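 TGR 20 nM + NADPH 100 uM (dispensed conc.), cpd preinc 15 min RT; start with NADPH (500 uM addition) then DTNB (15 mM addition). Kinetic TNB absorbance, 405 nm filter. Four-parameter Hill fit across titration.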
# Numbers stand for hits; . = inactive; ? = inconclusive; / = no result given; [ ] = remark or other dose. Sampled rows, rich in hits. Any-hit rate of the full collection: about 9.3%. Unless noted, the call rests on the fitted dose curve; in most records, active means well fitted curve in the direction sought with a large enough effect; inconclusive means small, poorly fitted or top-dose-only effect, or another doubt; inactive means no such curve, though single readings can be large; an effect the other way counts as inactive or inconclusive.
SMILES,HCV inhibitor,HCMV antiviral,FMDV inh,VACV Venus inh,Vaccinia mCherry,Sm TGR inh
COc1ccc(-c2cnc3c(NC=O)cc(-c4ccccc4)cn23)cc1OC,/,.,?,?,1.3µM,/
O=C(Nc1ccccc1C(=O)N1CCCCC1)C1CCCCC1,.,.,.,/,/,.
Cc1cc(OCC(=O)Nc2nnc(C3CC3)s2)ccc1C(C)C,.,.,.,/,/,.
Cc1ccc(-c2cc(-c3ccccc3Cl)c(C#N)c(N)n2)o1,?,.,?,.,.,?
COC(=O)c1c(C)[nH]c(C(=O)COC(=O)Cc2ccc3c(c2)OCCO3)c1C,.,.,.,/,/,.
COc1ccc(S(=O)(=O)NCC(c2cccs2)S(=O)(=O)c2ccc(C)cc2)cc1F (stereo not given),/,.,.,.,.,?
CCOC(=O)Cc1csc(-n2sc3ccccc3c2=O)n1,.,.,.,/,/,.
O=S(=O)(c1ccccc1)c1nc(NCc2ccccc2)sc1Cl,.,-70,.,.,.,.
Cc1cc(Br)ccc1NC(=O)CN(C)C(=O)C1CCN(c2ncnc3sc(C)c(C)c23)CC1,10µM,-83,?,?,?,/
O=C(CSc1nnc(-c2ccco2)o1)c1ccccc1,.,.,.,/,/,25µM
Cc1ccc(S(=O)(=O)N2[C@H](c3ccc(Cl)cc3)CC(=O)[C@@H]3CN(S(=O)(=O)c4ccccc4C)[C@H](c4ccc(Cl)cc4)C[C@@H]32)cc1,/,-89,.,.,.,/
CCCCCCCCCCn1ccc(=N)cc1,22µM,-100,16µM,?,?,.
O=C(Nc1ccc(F)cc1)OCCOc1ccc([N+](=O)[O-])cc1,.,.,.,.,.,.
CN(C)CC/C=C1/c2ccccc2COc2ccccc21,/,/,.,.,.,20µM
COC(=O)c1ccc(COc2ccccc2/C=C(\C#N)C(=O)Nc2ccccc2C)cc1,.,.,.,.,.,.
COc1ccc(CCNc2nc3c(-c4cccc(C(F)(F)F)c4)nnn3c3ccccc23)cc1OC,/,.,.,.,.,.
Cc1ccc(SCC(=O)NCC2CCCO2)cc1 (stereo not given),.,-93.4,.,/,/,.
COc1cc(-c2nc3nc[nH]n3c2Nc2ccc(C(C)C)cc2)ccc1O,/,-68.1,.,.,.,14.1µM
Cc1onc(-c2ccccc2Cl)c1C(=O)Nc1ccc(S(=O)(=O)Nc2nccs2)cc1,.,.,.,.,.,.
Cc1ccc(SCC(=O)N(C)C2CCS(=O)(=O)C2)c(C)c1 (stereo not given),.,.,.,.,.,/
N#CN=c1snc(-c2ccccc2Cl)n1-c1ccccc1Cl,/,/,/,?,11µM,/
COc1ccccc1CC(=N)N1C[C@@H]2C(=O)CCC(c3ccccc3)(c3ccccc3)[C@@H]2C1,/,/,.,/,/,/
O=C(c1cc(-c2ccc(O)cc2)on1)N1CCN(c2ccc(F)cc2)CC1,?,-62.6,.,.,.,.
O=S(=O)(Nc1ccc(S(=O)(=O)N2CCCC2)cc1)c1ccc(F)cc1,.,.,.,.,.,.
Cc1ccc(S(=O)(=O)N2CCN(C(=O)COC(=O)COc3ccc(Cl)c(C)c3)CC2)c(C)c1,.,.,.,.,.,/
SMILES,HCV inhibitor,HCMV antiviral,FMDV inh,VACV Venus inh,Vaccinia mCherry,Sm TGR inh
CC(C)Cc1ccc(C(C)C(N)=NCCc2ccccc2)cc1 (stereo not given),?,-86.7,.,.,?,.
Cc1ccn2c(Nc3ccc(C(C)C)cc3)c(-c3cccs3)nc2c1,/,.,.,.,.,.
Cc1sc2ncnc(OCC(=O)N3CCN(C(=O)c4ccco4)CC3)c2c1C,.,.,.,/,/,?
Cn1c(=O)c2c(nc(NCCc3ccccc3)n2Cc2ccc(Cl)cc2)n(C)c1=O,/,-82,?,?,?,.
O=C(NCCCN1CCC(Cc2ccccc2)CC1)c1ccc2nc(N3CCOCC3)sc2c1,10µM,.,.,/,/,.
C#CCN(C[C@H]1[C@H](OC(=O)Nc2c(C)noc2C)[C@H](OC(=O)Nc2c(C)noc2C)C[C@@H](C(=O)OC)[C@H]1C(=O)OC)S(=O)(=O)c1ccc(C)cc1,/,.,32µM,.,.,/

# High-throughput results as filed in PubChem BioAssay.
